Data reported in PubChem BioAssay AID686978 (National Center for Advancing Translational Sciences (NCATS), 2013).
The whole screen tested about 420,000 compounds, of which about 64,000 (15%) were called active. Another 27% or so got no clear call; they are omitted. These entries were drawn from the full list. A number with no mark means an inactive call. Calls come from the whole dose curve; as a rule, active = well fitted inhibition curve with a large enough effect; inconclusive = small, poorly fitted or top-dose-only effect; inactive = flat fitted curve, though single readings scatter.

Test: qHTS for Inhibitors of human tyrosyl-DNA phosphodiesterase 1 (TDP1): qHTS in cells in absence of CPT; note: nearly all actives have a fitted effect of over 55% in size
Settings: DT40 Tdp1-/- hTDP1 cells, no CPT, ATP luminescence, 48 h; activity change, negative = growth inhibition: at 46.2 µM (top of the series)
How it was run: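 Chicken DT40 Tdp1-/- cells stably complemented with human TDP1 were seeded at 400 cells/well with DMSO in place of 20 nM camptothecin. After compound pinning, cells grew at least 48 hr at 37 °C; viability read by CellTiter-Glo luminescence.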
% is set by controls: 0 for no effect and ±100 for the full control effect; potency is the fitted concentration of half-maximal effect.

Row | SMILES | activity change, negative = growth inhibition [%] | Potency
1 | Cc1sc2c(c1C)c(=O)n(-c1ccccc1)c(=O)n2CC(=O)NCC1CCCO1 (centres undefined) | -4.2 | –
2 | CC1(C)CC(CC(=O)O)C(=O)O1 (centres undefined) | -5.69 | –
3 | Cc1cccc(N2CCN(C(=O)c3cc4c(=O)[nH]c5ccccc5c4n3C)CC2)c1C | – | 18.4 µM (active)
4 | COc1ccc(OC)c(NC(=O)c2cnn(-c3ccccc3Cl)c2NC(=O)c2ccco2)c1 | -17.9 | –
5 | O=C(Nc1cccc(Br)c1)C1CC(=O)N(C2CCCC2)C1 (centres undefined) | -7.2 | –
6 | CCc1ccc(N2CC(O)=C(c3nc4ccccc4c(=O)[nH]3)C2=N)cc1 | – | 14.6 µM (active)
7 | CCCC(=O)N(CCN1CCOCC1)c1nc2ccc(OCC)cc2s1 | -20 | –
8 | CCOc1ccc2nc(Nc3nc4ccc(NC(C)=O)cc4s3)sc2c1 | – | 10.3 µM (active)
9 | CCOC(=O)c1c(NC(=O)CCl)sc(C(=O)N(CC)CC)c1C | – | 13 µM (active)
10 | Cc1csc(SCC(=O)Nc2sccc2C#N)n1 | -11.8 | –
11 | CC(C)C(=O)Nc1ccc(C(=O)NNC(=O)c2cccs2)cc1 | 5.71 | –
12 | Cc1cccc(NC(=O)c2sc3nc4c(c(-c5ccco5)c3c2N)CCC4)c1 | – | 25.9 µM (active)
13 | Cn1cc(C2OC(=O)c3ccccc32)c2ccccc21 (centres undefined) | -28.3 | –
14 | CCOc1ccc(-n2cnnn2)cc1S(=O)(=O)N1CCC(C)CC1C (centres undefined) | -22.2 | –
15 | CCC(=O)Nc1cc(C(F)(F)F)ccc1N1CCCC1 | -2.98 | –
16 | Cn1c(N2CCOCC2)c(C=O)c2ccccc21 | -2.65 | –
17 | CCOc1ccc(-c2cc3c(=O)n(CC(=O)NCc4ccc(OC)cc4)ccn3n2)cc1 | -10.6 | –
18 | NC(=O)Cc1ccc2c(c1)[nH]c1ccccc12 | – | inactive
19 | O=c1ccc2c(-c3ccccc3S(=O)(=O)O)c3ccc(O)c(O)c3oc-2c1O | – | 11.6 µM (active)
20 | COC(=O)C(C)Oc1ccc2c(-c3cccc([N+](=O)[O-])c3)cc(=O)oc2c1 (centres undefined) | -6.62 | –
21 | Cc1ccc(S(=O)(=O)N2CCN(c3nc(-n4cnc5ccccc54)nc4ccccc34)CC2)cc1 | -11.9 | –
22 | COc1ccc(CC(=O)Nc2ccc3c(c2)CCC3)cc1S(=O)(=O)N1CCOCC1 | -18.7 | –
23 | COc1ccccc1CNC(=O)c1ccc(CS(=O)(=O)c2ccccc2)o1 | -26.6 | –
24 | CCn1ccnc1CN1CCCC(C(=O)c2ccc3c4c(cccc24)CC3)C1 (centres undefined) | – | 4.61 µM (active)
25 | O=C(Oc1ccccc1Cl)c1ccc(N2CCOCC2)c([N+](=O)[O-])c1 | -15.9 | –
26 | COc1cc(C(=O)N2CCN(S(=O)(=O)c3ccc(C(C)C)cc3)CC2)ccc1OCC(=O)N1CCOCC1 | 18.5 | –
27 | O=C(Nc1cc(-c2nn(CC(=O)N3CCCCC3)c(=O)c3ccccc23)ccc1N1CCOCC1)c1ccc(Cl)cc1 | -22 | –

Row | SMILES | activity change, negative = growth inhibition [%] | Potency
28 | CCOC(=O)c1cnc2sccn2c1=O | 1.28 | –
29 | Cc1ccccc1CN1CCN(CC(=O)NCc2ccccn2)C1=O | 0.195 | –
30 | C[C@H](CO)N1C[C@H](C)[C@@H](CN(C)C(=O)c2cnccn2)Oc2ncc(Br)cc2C1=O | -16.7 | –
31 | C/C(=C\C(=O)c1ccc(Br)cc1)N1CCCCC1 | -24.9 | –
32 | CCOC(=O)CNC(=O)CN1C(=O)CCSc2ccccc21 | 1.6 | –
33 | COc1ccccc1CCNC(=O)CN1C(=O)NC2(CCCC2)C1=O | -9.82 | –
34 | CCCOC(=O)C1=C(C)NC2=C(C(=O)C(C(=O)OC)C(C)C2)C1c1ccc(N(C)C)cc1 (centres undefined) | -16.4 | –
35 | O=C(CSc1nc(C2CC2)nc2ccccc12)Nc1ccc2c(c1)OCCO2 | – | 20.6 µM (active)
36 | Cc1ccc(CN2C(=O)CCC2C(=O)NCCCN2CCCCC2C)cc1 (centres undefined) | -0.806 | –
37 | CCN(CC)S(=O)(=O)c1ccc2c(c1)N(CC(=O)NCc1ccccc1)C(=O)CS2 | -10.2 | –
38 | O=C(CNC(=O)c1n[nH]c2ccccc12)Nc1cc(Cl)ccc1Cl | -26 | –
39 | CN(CCOc1ccccc1)C(=O)c1cc(COc2c(F)cccc2F)on1 | -24.9 | –
40 | COc1ccccc1-n1ccnc1SCC(=O)NC(C)(C)C | -15.4 | –
41 | CCOC(=O)C1CCN(C(=O)CC2C(=O)N(Cc3ccccc3)C(C)c3nc4ccccc4n32)CC1 (centres undefined) | -12.5 | –
42 | COc1cc(OC)cc(-c2c(-c3cccs3)c3cc(-c4ccc(OC)cc4F)ccc3n2C)c1 | – | 14.6 µM (active)
43 | CN1CCN(CC#CCC2(O)c3ccccc3-c3ccccc32)CC1 | -7.87 | –
44 | OCC1(CO)CC2(C1)CC(CO)(CO)C2 | 1.95 | –
45 | CNC(=O)C1CCN(S(=O)(=O)c2c(C)noc2/C=C/c2cccc(C)c2)CC1 | -2.36 | –
46 | CCNC(=O)CC1C(=O)N(c2ccc(F)cc2)C(=O)N1Cc1cccs1 (centres undefined) | 6.76 | –
47 | Cc1nc(C)c(C(=O)Nc2ccc(C)c(F)c2)o1 | -0.916 | –
48 | COc1ccc(-c2cn3cccnc3n2)cc1 | -25.2 | –
49 | Cc1ccc(-c2nnc(Nc3ccc(C(=O)N(C)C)cc3)c3ccccc23)cc1S(N)(=O)=O | -1.51 | –
50 | CC1(C)Cc2nc3sc4c(SCC(=O)NC(c5ccccc5)c5ccccc5)ncnc4c3cc2CO1 | – | 8.2 µM (active)
51 | Cc1ccc(S(=O)(=O)N2CC(O)C[C@H]2C(=O)OCC(=O)Nc2ccc(N3CCOCC3)cc2)cc1C (some centres undefined) | 14.4 | –
52 | COc1ccc(-n2c(SCC(=O)OC(C)C)nnc2-c2ccccn2)cc1 | -10.1 | –
53 | COCCSc1nnc(NC(=O)c2cc(OC)c(OC)cc2[N+](=O)[O-])s1 | -0.273 | –
54 | O=C(C[C@H]1CC[C@H]2[C@@H](COC[C@H](O)CN2C(=O)c2ccccn2)O1)N1CCN(c2ccccc2)CC1 | -3.18 | –
